Compound activity deposited in PubChem by Center for Chemical Genomics, University of Michigan.
The sample as a whole holds a higher share of hits than the screen did.
Dicer inh: inhibitors of Dicer pre-microRNA processing, primary screen, biochemical, cat-ELCCA, chemiluminescence. Endoribonuclease Dicer (Homo sapiens), Q9UPY3. cat-ELCCA pre-miR-21 Dicer processing; hits give high values. z-score at 25 µM. 47,000 tested, 6% active. AID 1347074, 2019; in the data active means z-score above about 3, passing the limit was not always enough;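 further: plate controls were vehicle for no effect and no enzyme for full effect; higher signal means more uncleaved substrate so more Dicer inhibition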
Target sequence (Q9UPY3 whole entry, looked up): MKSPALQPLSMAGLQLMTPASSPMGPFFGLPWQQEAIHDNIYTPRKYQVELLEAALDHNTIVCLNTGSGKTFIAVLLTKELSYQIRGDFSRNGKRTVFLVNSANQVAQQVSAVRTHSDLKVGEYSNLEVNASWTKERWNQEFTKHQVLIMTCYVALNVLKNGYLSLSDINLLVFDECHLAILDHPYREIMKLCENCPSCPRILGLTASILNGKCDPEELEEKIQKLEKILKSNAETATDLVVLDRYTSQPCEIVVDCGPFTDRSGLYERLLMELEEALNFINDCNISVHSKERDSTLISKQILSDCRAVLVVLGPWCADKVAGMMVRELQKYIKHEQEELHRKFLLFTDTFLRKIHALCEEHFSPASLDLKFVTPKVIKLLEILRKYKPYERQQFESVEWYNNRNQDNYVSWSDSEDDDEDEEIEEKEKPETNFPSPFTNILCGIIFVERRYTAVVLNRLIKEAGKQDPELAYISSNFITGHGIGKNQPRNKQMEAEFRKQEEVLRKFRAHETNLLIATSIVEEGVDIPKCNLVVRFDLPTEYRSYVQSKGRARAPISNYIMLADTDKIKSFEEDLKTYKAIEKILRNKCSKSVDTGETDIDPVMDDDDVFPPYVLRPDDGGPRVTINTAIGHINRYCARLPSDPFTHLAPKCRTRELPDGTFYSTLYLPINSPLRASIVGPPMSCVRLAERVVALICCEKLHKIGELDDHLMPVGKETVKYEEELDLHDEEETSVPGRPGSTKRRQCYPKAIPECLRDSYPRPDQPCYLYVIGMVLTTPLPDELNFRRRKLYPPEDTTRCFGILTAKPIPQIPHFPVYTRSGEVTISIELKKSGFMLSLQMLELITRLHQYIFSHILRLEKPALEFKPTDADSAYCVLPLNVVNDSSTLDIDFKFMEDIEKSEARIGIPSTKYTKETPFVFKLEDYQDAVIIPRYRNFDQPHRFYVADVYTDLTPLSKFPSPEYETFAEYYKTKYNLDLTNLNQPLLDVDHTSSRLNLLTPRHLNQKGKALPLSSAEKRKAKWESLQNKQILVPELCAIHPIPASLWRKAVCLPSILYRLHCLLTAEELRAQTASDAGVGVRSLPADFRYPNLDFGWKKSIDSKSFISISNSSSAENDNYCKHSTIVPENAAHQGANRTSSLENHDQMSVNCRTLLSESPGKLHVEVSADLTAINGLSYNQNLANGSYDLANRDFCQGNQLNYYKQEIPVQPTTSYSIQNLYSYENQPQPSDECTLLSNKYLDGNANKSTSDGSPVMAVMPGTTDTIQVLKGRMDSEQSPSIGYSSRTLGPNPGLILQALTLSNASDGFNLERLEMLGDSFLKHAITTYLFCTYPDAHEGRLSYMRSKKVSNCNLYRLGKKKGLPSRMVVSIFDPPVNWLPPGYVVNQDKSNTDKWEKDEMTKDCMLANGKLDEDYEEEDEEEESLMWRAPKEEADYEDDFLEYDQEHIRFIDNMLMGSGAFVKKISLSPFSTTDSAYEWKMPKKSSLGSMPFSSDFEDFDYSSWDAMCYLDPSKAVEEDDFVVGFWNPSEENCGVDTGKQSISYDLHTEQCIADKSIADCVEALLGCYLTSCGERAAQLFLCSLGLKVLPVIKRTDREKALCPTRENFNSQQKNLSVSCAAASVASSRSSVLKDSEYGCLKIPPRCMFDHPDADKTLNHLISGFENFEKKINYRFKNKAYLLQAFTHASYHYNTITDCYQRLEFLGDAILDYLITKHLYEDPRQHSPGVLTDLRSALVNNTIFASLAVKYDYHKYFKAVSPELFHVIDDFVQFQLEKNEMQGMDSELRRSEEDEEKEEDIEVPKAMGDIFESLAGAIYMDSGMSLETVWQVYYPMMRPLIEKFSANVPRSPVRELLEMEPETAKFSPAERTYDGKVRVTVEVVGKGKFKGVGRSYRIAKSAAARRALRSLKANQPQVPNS
An asterisk follows results filed as active.

SMILES	Dicer inh
CCc1ccc(-c2csc(NC3OC(=O)c4ccccc43)n2)cc1 (stereo not drawn)	-0.13
Cc1ccc(-c2nnc3c4ccccc4c(C)nn23)cc1S(=O)(=O)N(C)C1CCCCC1	0.96
Oc1ccccc1Nc1nc(-c2cccnc2)nc2ccccc12	11*
Brc1cccc(C2Nc3cccc4cccc(c34)N2)c1	5.2*
COC(=O)c1ccc2c(c1)N(C)S(=O)(=O)c1cnc(SC)nc1-2	-2.9
NNC(=O)Cn1nc2n(c1=O)-c1ccccc1SC2	4.1*
CCOC(=O)c1cc2cccc([N+](=O)[O-])c2[nH]1	-0.11
COC(=O)c1ccccc1NC1SC(=O)N(c2ccccc2)C1=O (stereo not drawn)	0.52
CC(C)OC(=O)c1cccc(C(=O)O)n1	1.6
COc1ccc(C(=O)CC2(O)C(=O)N(CCc3ccccc3)c3ccc(Br)cc32)cc1 (stereo not drawn)	-0.4
CC(C)(C)NCC(O)COc1ccccc1 (stereo not drawn)	0.04
Cc1c(S(=O)(=O)NC2CCCCNC2=O)sc2ccc(Cl)cc12 (stereo not drawn)	1.3
CCOC(=O)C1C(=O)C=C(c2cccs2)CC1c1ccc(OC)c(OC)c1Cl (stereo not drawn)	0.68
COC(=O)C1=NOC2C(=O)N(c3ccc(C)cc3)C(=O)C12 (stereo not drawn)	3.6*
O=C(Nc1cccc(C(F)(F)F)c1)Nc1cc(C2CC2)nn1-c1ccccc1	-0.12
O=C(O)c1nccnc1C(=O)NCc1csc2ccccc12	1.4
Cc1ccnc(Nc2nc(-c3ccc(O)c(O)c3)cs2)c1	3.9*
CN(C)C(=O)COc1ccc2ccccc2c1	-0.66
CCOC(=O)CSc1sc(C(=O)OCC)c(C)c1C#N	6
Cn1cc(Cl)c(/C=C(\C#N)S(=O)(=O)c2ccccc2)n1	0.91
CC(C)n1c(SCC(=O)Nc2ccc(Cl)cc2)nc2cc(C(F)(F)F)ccc21	-0.03
COc1cc2c(cc1OC)CN(C(=S)Nc1ccc([N+](=O)[O-])cc1)CC2	5
CC(C)(C)NC(=S)N/N=C/c1c(Br)cnn1Cc1ccc(Cl)cc1	1.5
C=CCn1c(SCC(=O)c2c(C)[nH]c3ccccc23)nnc1-c1cccnc1	-1.3
CN(C)CCOC(=O)c1ccc(C(=O)c2ccccc2)cc1	0.18
SMILES	Dicer inh
COc1cc2nc(NC(C)=O)sc(=O)c2cc1OC	3.6*
Cc1ccc2ncc(NC(=O)c3ccc(C(C)(C)C)cc3)c(=O)n2c1	0.34
O=C(c1ccc(Br)cc1)C(C(=O)N1CCCCC1)n1ccccc1=O (stereo not drawn)	3.3*
O=C1C(=O)N(CCCN2CCOCC2)C(c2cccs2)/C1=C(\O)c1ccc(Cl)cc1 (stereo not drawn)	1.6
C=CCN(c1ccccc1C(=O)NCC(=O)O)S(=O)(=O)c1cccc(C)c1	-0.5
C=CCOC(=O)n1c(SC)nc2ccccc21	3.1*
NC(=O)CSc1nc2ccccc2c(=O)[nH]1	-0.39
O=C(CSCC(=O)c1ccc(Br)cc1)c1ccc(Br)cc1	-2.9
CCC(CO)NC(=S)Nc1ccc(C)c(Cl)c1 (stereo not drawn)	-9.1
CCCCn1c2ccccc2c2nc3cc(OC)c(OC)cc3nc21	1
Cc1ccc(S(=O)(=O)N2CCSC2c2cccc(Cl)c2)cc1 (stereo not drawn)	-0.62
O=C(Nc1ccc2ccccc2n1)c1c(Cl)cccc1Cl	1.7
COc1ccc2sc(Nc3nc(C)n(-c4ccccc4)c(=O)n3)nc2c1	1.4
COC(=O)C1=C(C)NC2=C(C(=O)CC(c3ccc(Cl)cc3)C2)C1c1ccc(OC)cc1OC (stereo not drawn)	0.01
COC(=O)c1cc(=O)n2c(nc3cc(C(F)(F)F)ccc32)s1	-0.9
Cc1ccc(C)c(OCCn2cc(C(=O)C3CC3)c3ccccc32)c1	0.54
CCC(Sc1nnc2c3ccccc3n(C)c2n1)C(=O)NC(C)c1ccccc1 (stereo not drawn)	1.1
Cc1cc2c(cc1C)NC(c1coc3ccccc3c1=O)C1=C(CC(C)(C)CC1=O)N2 (stereo not drawn)	1
COc1ccc2[nH]c(-c3ccccc3)nc(=S)c2c1	-0.55
CC1(C)CCc2cc(/C=N/O)ccc2O1	-0.04
Cc1ccccc1C1C2=C(Nc3c1c(=O)[nH]c(=O)n3C)c1ccccc1C2=O (stereo not drawn)	-1.7
Cc1ccc2nc(Cc3nc4ccc(C)cc4[nH]3)[nH]c2c1	-1.7
O=C(Nc1ccc2ccccc2n1)c1ccc(Cl)cc1	1.2
Clc1ccc(-c2cn3cc(Cc4ccccc4)sc3n2)cc1	2.4
O=C1Nc2ccc(Cl)cc2C1(O)c1c[nH]c2ccccc12 (stereo not drawn)	0.98
SMILES	Dicer inh
O=C1CCCC(=O)C1C(c1ccc(-c2cc(C(F)(F)F)ccc2Cl)o1)C1C(=O)CCCC1=O	0.05
O=C(O)c1coc2c1/C(=N/Nc1c(Cl)cc(Cl)cc1Cl)CCC2	3.8*
COc1cccc(C(Nc2cc(C)ccn2)c2ccc3ccc(C)nc3c2O)c1 (stereo not drawn)	6.8*
COc1ccccc1OCCC(=O)O	2.7
CC1Cc2cc(/C(O)=C3/C(=O)C(=O)N(CCN(C)C)C34C(=O)N(C)c3ccccc34)ccc2O1 (stereo not drawn)	4.4*
CCOc1ccc(N2CCCn3c2nc2c3c(=O)n(CC(=O)O)c(=O)n2C)cc1	0.38
Cn1c(=O)cc(N2CCCCC2)c2c(=O)n(-c3ccccc3)c(=O)n(-c3ccccc3)c21	1
CCCCCCN1N=C(C)C(C(=O)c2ccc(Br)cc2)C1=O (stereo not drawn)	-5.5
NC1=NC(c2cccs2)n2c(nc3ccccc32)N1 (stereo not drawn)	0.63
CCOc1ccc(/C=C/c2nc(-c3ccc(Cl)cc3)no2)cc1OCC	3.1*
Clc1ccc(C2=NN3C(C2)c2ccccc2OC3c2cccnc2)cc1 (stereo not drawn)	6*
COCCCN1CN=C(NS(=O)(=O)c2ccc(C)cc2)NC1	-2.5
c1ccc(C2CCCC(c3ccccc3)S2)cc1 (stereo not drawn)	4.8*
O=[N+]([O-])c1ccc(Sc2c(-c3ccc(Br)cc3)nc3ccccn23)cc1	-1.9
O=S(=O)(Nc1ccc(Oc2ccc(F)cc2)nc1)c1cccc2cccnc12	0.4
CCOC(=O)c1sc(SC)c(S(C)(=O)=O)c1N	-0.95
O=C(O)CNS(=O)(=O)c1ccc2[nH]c(=O)[nH]c2c1	0.48
CCOC(=O)CSc1nnc(-c2ccc(C)cc2)o1	2.8
CCOC(=O)c1c(NC(=O)CCC(=O)O)sc(C)c1-c1ccccc1	-1.6
O=S(=O)(NNS(=O)(=O)c1ccc(-c2ccccn2)s1)c1ccc(Cl)cc1	-1.5
COc1cc2ccccc2cc1C(=O)Nc1sc2c(c1C(N)=O)CCCC2	0.6
CCCc1cc(=O)oc2cc(OCC(=O)NNC(=S)NC(=O)c3ccc(Cl)cc3)ccc12	1.7
COc1ccc(C2CC(=O)C3=C(C2)Nc2ccccc2NC3c2ccc(F)c(F)c2)cc1OC (stereo not drawn)	0.82
COc1cccc(Cn2c3c(c4ccccc4c2=O)C(=O)c2ccccc2-3)c1	1.8
Cc1ccc(S(=O)(=O)N/N=C2/CCCCCCCCCCC2CCC#N)cc1 (stereo not drawn)	-2
SMILES	Dicer inh
O=C(CC1SC(=Nc2ccc(O)cc2)NC1=O)Nc1ccc(Br)cc1 (stereo not drawn)	3.8*
COCCCn1c2c(c(=O)[nH]c1=O)C(c1cccc3ccccc13)C1=C(N2)c2ccccc2C1=O (stereo not drawn)	-0.72
Cc1ccc(S(=O)(=O)Nc2cc(S(=O)(=O)c3ccc(C)cc3)c(O)c3ncccc23)cc1	-1.3
COc1ccc(C2CC(=O)C3=C(C2)Nc2ccccc2NC3c2ccccc2OC(C)C)cc1 (stereo not drawn)	2.2
Cn1c(N2CCOCC2)nc2c1c(=O)n(Cc1cccc(Br)c1)c(=O)n2C	0.93
O=c1[nH]c2ccc(Cl)cc2n1-c1ccncc1	-0.23
